The source of these data is PubChem BioAssay AID2228 (National Center for Advancing Translational Sciences (NCATS), 2010).

The source made the active and inactive calls.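 Rule for the calls: active = any rise in protein melting temperature, meaning a thermal shift above zero; inactive = the rest.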

Luciferin 4-monooxygenase (Photinus pyralis), sequence (P08659 whole entry, looked up): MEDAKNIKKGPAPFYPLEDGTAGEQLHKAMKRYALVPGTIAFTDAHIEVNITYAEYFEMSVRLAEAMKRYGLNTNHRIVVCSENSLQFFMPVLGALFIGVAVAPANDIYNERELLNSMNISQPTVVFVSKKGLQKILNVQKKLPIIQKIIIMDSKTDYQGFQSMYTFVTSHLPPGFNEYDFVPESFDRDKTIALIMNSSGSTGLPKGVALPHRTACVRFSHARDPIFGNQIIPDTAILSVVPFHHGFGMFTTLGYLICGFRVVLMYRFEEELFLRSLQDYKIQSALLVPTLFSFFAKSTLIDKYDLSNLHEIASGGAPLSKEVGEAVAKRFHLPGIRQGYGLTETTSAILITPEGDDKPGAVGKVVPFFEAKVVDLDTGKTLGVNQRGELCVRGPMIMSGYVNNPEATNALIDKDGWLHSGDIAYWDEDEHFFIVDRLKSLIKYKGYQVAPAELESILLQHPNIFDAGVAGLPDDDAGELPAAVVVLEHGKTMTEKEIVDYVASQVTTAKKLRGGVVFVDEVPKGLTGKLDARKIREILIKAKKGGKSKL

The target in the test is Luciferin 4-monooxygenase (Photinus pyralis) (UniProt P08659). Briefly: Thermal Shift Assay for Inhibitors of FLuc (Firefly Luciferase, Photinus pyralis) in Presence of ATP. As to conditions: Purified FLuc with ATP, SYPRO Orange thermal shift; at 200 µM; active compounds read high. From the text:
Firefly (Photinus pyralis) luciferase (FLuc) is widely used as a reporter in biological assays. […] In order to determine if FLuc thermal stabilization parallels inhibitor potency, a fluorescence-based thermal denaturation assay was developed in this present study. An environmentally sensitive fluorescence dye, SYPRO Orange (Invitrogen, presently Life Technologies) was utilized to monitor the fluorescence change as a function of temperature. The dye preferentially binds to the hydrophobic regions of the protein, and its high signal-to-noise ratio, large Stokes shift and high excitation wavelength make it ideal for thermal shift application. In this assay, the melting temperature (Tm) (the inflection point of the protein melt transition) was assessed for each sample tested. Differences in the Tm between controls and compound-containing samples were determined (the thermal shift or delta Tm), and compounds were ranked by the degree of their thermal shift at the top concentration (200 uM). […] FLuc catalyzes light production in bioluminescent organisms. The reaction requires luciferin, ATP and O2 as substrate, and it includes the formation of a luciferyl-AMP intermediate and the subsequent production of light, AMP, oxyluciferin and CO2. In this study, PTC124 and analogues were evaluated for their potential to stabilize FLuc in the absence and presence of ATP. This particular BioAssay is in the presence of ATP. See related BioAssay "Thermal Shift Assay for Inhibitors of FLuc (Firefly Luciferase, Photinus pyralis) in the Absence of ATP" See [6] for more details on this assay and related studies. Welch, et al. PTC124 targets genetic disorders caused by nonsense mutations. Nature 447 (2007) 87-91. D.S. Auld, N. Thorne, W.F. Maguire, and J. Inglese, Mechanism of PTC124 activity in cell-based luciferase assays of nonsense codon suppression. Proc Natl Acad Sci U S A 106 (2009) 3585-90. D.S. Auld, N. Thorne, D.T. Nguyen, and J. Inglese, A specific mechanism for nonspecific activation in reporter-gene assays. ACS Chem Biol 3 (2008) 463-70. [4]F.H. Niesen, H. Berglund, and M. Vedadi, The use of differential scanning fluorimetry to detect ligand interactions that promote protein stability. Nat Protoc 2 (2007) 2212-21. J.R. de Wet, K.V. Wood, M. DeLuca, D.R. Helinski, and S. Subramani, Firefly luciferase gene: structure and expression in mammalian cells. Mol Cell Biol 7 (1987) 725-37. Auld, et al. Molecular Basis for the High Affinity Binding and Stabilization of Firefly Luciferase by PTC124. Proc Natl Acad Sci U S A, accepted.
Assay Protocol: 1.8 uM FLuc was tested in Tris-acetate buffer (pH 7.6) or phosphate buffer saline (pH 7.4). ATP final concentration was 2 mM. Compounds were tested at 200 uM. Data was captured on an iQ5 Real Time PCR Detection system (Bio-Rad) using a temperature range from 20 to 95C in increments of 1C and a ramping rate of 0.1C/s. Fluorescence intensity changes (Ex 490/Em 575 nm) were monitored with a charge-coupled device (CCD) camera. Buffer: 50 mM Tris-acetate, pH 7.6 (with or without 2 mM ATP); 1X PBS, pH 7.4 (with or without 2 mM ATP)
For the compound `O=C(O)c1cccc(-c2noc(-c3ccccc3F)n2)c1`, the thermal shift (delta Tm) is 13.1 C (active).

With `O=C(O)c1cccc(-c2noc(-c3cccc(Cl)c3)n2)c1`, the thermal shift (delta Tm) is 11.8 C (active).

Regarding `O=C(O)c1ccc(-c2noc(-c3ccccc3F)n2)cc1`, the thermal shift (delta Tm) is 11.6 C (active).

Regarding `NC(=O)c1cccc(-c2noc(-c3ccccc3F)n2)c1`, the thermal shift (delta Tm) is 6.12 C (active).

As for `O=C(O)c1ccccc1-c1noc(-c2ccccc2F)n1`, the thermal shift (delta Tm) is 5.48 C (active).

Regarding `NC(=O)c1ccccc1-c1noc(-c2ccccc2F)n1`, the thermal shift (delta Tm) is 3.72 C (active).

In the case of `Fc1ccccc1-c1nc(-c2cccc(-c3nn[nH]n3)c2)no1`, the thermal shift (delta Tm) is 6.04 C (active).

For `Nc1ncnc2c1ncn2[C@@H]1O[C@H](COP(=O)(O)OC(=O)c2cccc(-c3noc(-c4ccccc4F)n3)c2)[C@@H](O)[C@H]1O`, the thermal shift (delta Tm) is 12.6 C (active).
